Where “and” joins values, the source holds several entries; their conditions need not be identical. Identical values can stand only once. A structure can be active in one record and inactive in another. Calls of active or inactive are those of the source. Rule for the calls: active = hit-call score of the fitted dose curve at least 0.9, where 1 is the maximum; inactive = score below 0.9.
read-out: Macrophage colony-stimulating factor (MCSF), CSF1 (gene 1435); assay: BSK_hDFCGF_MCSF: BioMAP Diversity Plus: hDFCGF Assay for Macrophage colony-stimulating factor (MCSF) Biomarker Activity (AID 2283060); conditions: AC50: primary human foreskin fibroblasts, actives raise or lower the signal unless noted; outcome: primary human foreskin fibroblasts, actives raise or lower the signal unless noted
Protocol: BSK_hDFCGF is a cell-based, multiplexed-readout assay that uses foreskin fibroblast, a human skin primary cell, with measurements taken at 24 hours after chemical dosing in a 96-well plate.BSK_hDFCGF_MCSF is an assay component measured in the BSK_hDFCGF assay. It measures M-CSF antibody related to regulation of gene expression using ELISA technology.Data from the assay component BSK_hDFCGF_MCSF was analyzed into 1 assay endpoint. This assay endpoint, BSK_hDFCGF_MCSF, was analyzed with bidirectional fitting relative to DMSO as the negative control and baseline of activity. Using a type of binding reporter, gain or loss-of-signal activity can be used to understand changes in the signaling as they relate to the gene CSF1. Furthermore, this assay endpoint can be referred to as a primary readout, because this assay has produced multiple assay endpoints where this one serves a signaling function. To generalize the intended target to other relatable targets, this assay endpoint is annotated to the cytokine intended target family, where the subfamily is colony stimulating factor.
The levels of cell surface (or secreted, indicated by the prefix "s") biomarker endpoints were measured by ELISA. Overt cytotoxicity to cells in confluent adherent cultures (all systems other than the BT system) was assessed by measuring total protein levels using sulforhodamine B (SRB) staining in parallel cultures at the time of biomarker measurements, indicated as SRB endpoints. For proliferation assays for adherent cell types, individual cell types are cultured at sub-confluence and relative cell numbers quantified by SRB staining at time points optimized for each system (48 h: 3C and CASM3C systems; 72 h: BT and HDF3CGF systems; 96 h: SAg system). SRB was performed by staining cells with 0.1% SRB after fixation with 10% TCA and reading wells at 560 nm.Viability and proliferation of PBMC (T cells) was quantified by Alamar Blue reduction for the SAg and BT systems. For PBMC viability (referred to as PBMC Cytotoxicity within the assay endpoint names), cells were plated (75,000/well in a 96-well plate) and then chemical samples added for 1 h before addition of activators, SEB and TSST-1 (20 ng/mL final concentration each). Cells were incubated for 90 h. Then, Alamar Blue (20 uL/well) (Invitrogen, Cat DAL1100) was added for 6 h, and the plates were read with a fluorescence microplate reader at 546/580 nm (excitation/emission). For PBMC proliferation, cells were plated and activated as above but incubated for only 16 h prior to addition of Alamar Blue. Plates were read after 6 h.

Structure (SMILES) | outcome | AC50
Sc1nc2ccccc2s1 | inactive | –
C1CN(CCOCCN2CCOCC2)CCO1 | inactive | –
CCC(C)=NO | inactive | –
Cc1c(C(N)=O)cc([N+](=O)[O-])cc1[N+](=O)[O-] | inactive | –
CC[N+](CC)(CC(=O)Nc1c(C)cccc1C)Cc1ccccc1 (tested in a mixture with another compound) | inactive | –
Cc1cccnc1 | inactive | –
COC(=O)/C=C\C(=O)OC | inactive | –
CC[N+](CC)(CC(=O)Nc1c(C)cccc1C)Cc1ccccc1 | inactive | –
O=C(C(=O)c1ccccc1)c1ccccc1 | inactive | –
CCCCCCCCCCCCCCCCCC[N+](C)(C)C | – | 3.11 µM (active)
OC(C(F)(F)F)(C(F)(F)F)C(O)(C(F)(F)F)C(F)(F)F | – | 14.3 µM (active) and 19.2 µM (active)
Oc1cccc2ccccc12 | inactive | –
CCC[Si](OC(C)=O)(OC(C)=O)OC(C)=O | inactive | –
COc1ccccc1Oc1c(NS(=O)(=O)c2ccc(C(C)(C)C)cc2)nc(-c2ncccn2)nc1OCCO | inactive | –
COc1ccc(C(=O)c2ccccc2O)c(O)c1 | inactive | –
Cc1cc(-n2nc3ccc(Cl)cc3n2)c(O)c(C(C)(C)C)c1 | inactive | –
CCCCC(CC)COC(=O)C=Cc1ccc(OC)cc1 (stereo not drawn) | – | 15.9 µM (active) and 12.6 µM (active)
CCCCCCCCCCC1CO1 (stereo not drawn) | – | 20 µM (active)
CN(C)Cc1cc(C(C)(C)C)c(O)c(C(C)(C)C)c1 | inactive [setting not given] | 18.3 µM [setting not given] (active)
CCCCCCC(O)CCCCCCCCCCC(=O)OC (stereo not drawn) | inactive | –
CN(C)c1ccc(C(c2ccccc2)c2ccc(N(C)C)cc2)cc1 | inactive | –
CC(C)CC(=O)CC(C)CC(C)C (stereo not drawn) | inactive | –
COc1cc(CNC(=O)CCCC/C=C/C(C)C)ccc1O | inactive | –
O=[N+]([O-])c1cc(S(=O)(=O)Nc2ccccc2)ccc1Nc1ccccc1 | – | 29.3 µM (active) and 29.5 µM (active)
CN(C)CCC(c1ccc(Cl)cc1)c1ccccn1 (stereo not drawn) | inactive | –
CC(C)C1OCCN1CCOC(=O)NCCCCCCNC(=O)OCCN1CCOC1C(C)C (stereo not drawn) | inactive | –
CCCCCCCCCC/C=C/C1CC(=O)OC1=O (stereo not drawn) | inactive | –

Source: PubChem BioAssay (EPA / NIEHS)
